A short description of test [1]: antimalarial activity against Dd2 strain (AID 2302;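 active = growth inhibition above 50% at the single 2 µM test dose, taken to imply half-maximal potency below 2 µM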;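 note: 0% = DMSO untreated growth and 100% = chloroquine plus artemisinin killed control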). The conditions noted are these: P. falciparum Dd2 in RBCs, LDH growth readout, 72 h; at 2 µM; hits give high values.
The nature of test [2]: human hepatoma cell viability loss – ATP luminescence, cytotoxicity control for P. falciparum antimalarial project, primary screen (AID 2303;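 active = inhibition above 50%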;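 note: 0% = DMSO wells and 100% = digitonin-killed cells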). The note with it: HepG2 viability, 24-48 h, at 10 µM, hits give high values.
In test [3] the target is L-lactate dehydrogenase (Plasmodium falciparum (isolate CDC / Honduras)) (UniProt Q27743). In words: PfLDH activity inhibition – cell lysate, 3D7 strain, counter-screen for P. falciparum growth inhibition project (AID 2304).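 Note: 0% = vehicle and 100% = reference inhibitor.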 The note with it: P. falciparum 3D7 crude extract, LDH APAD/NBT absorbance; at 2 µM; hits give high values. For orientation: The purpose of a counterscreen is to sort out artefacts and off-target activity.
Chain of L-lactate dehydrogenase (Plasmodium falciparum (isolate CDC / Honduras)) (Q27743 whole entry, looked up): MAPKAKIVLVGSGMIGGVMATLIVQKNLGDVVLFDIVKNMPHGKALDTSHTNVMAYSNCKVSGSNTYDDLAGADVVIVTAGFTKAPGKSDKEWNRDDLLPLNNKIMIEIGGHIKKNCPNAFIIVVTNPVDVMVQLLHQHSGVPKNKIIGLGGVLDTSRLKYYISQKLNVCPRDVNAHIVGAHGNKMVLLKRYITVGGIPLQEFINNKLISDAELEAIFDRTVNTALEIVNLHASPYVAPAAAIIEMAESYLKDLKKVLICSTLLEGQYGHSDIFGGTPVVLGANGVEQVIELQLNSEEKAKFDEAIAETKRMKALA

The nature of test [4]: inhibition of 3D7 malaria parasite growth – strain 3D7 (AID 2306).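 Note: 0% = DMSO wells and 100% = chloroquine plus artemisinin control wells.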 The conditions noted are these: P. falciparum 3D7 erythrocytic growth, LDH absorbance, 72 h; at 2 µM; hits give high values.
The target in test [5] is Calcium-dependent protein kinase 1 (Plasmodium falciparum (isolate 3D7)) (UniProt P62344). The test can be described thus: PfCDPK1 kinase inhibitors, biochemical, TCAMS library (AID 1159585; cut-off not given, nearly all actives have IC50 up to about 0.98 µM;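 note: inhibitors leave more ATP so luminescence rises with inhibition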). The note with it: recombinant PfCDPK1, Kinase-Glo ATP depletion luminescence. For orientation: Kinase-Glo measures the ATP left after a reaction by luminescence.
Chain of Calcium-dependent protein kinase 1 (Plasmodium falciparum (isolate 3D7)) (P62344 whole entry, looked up): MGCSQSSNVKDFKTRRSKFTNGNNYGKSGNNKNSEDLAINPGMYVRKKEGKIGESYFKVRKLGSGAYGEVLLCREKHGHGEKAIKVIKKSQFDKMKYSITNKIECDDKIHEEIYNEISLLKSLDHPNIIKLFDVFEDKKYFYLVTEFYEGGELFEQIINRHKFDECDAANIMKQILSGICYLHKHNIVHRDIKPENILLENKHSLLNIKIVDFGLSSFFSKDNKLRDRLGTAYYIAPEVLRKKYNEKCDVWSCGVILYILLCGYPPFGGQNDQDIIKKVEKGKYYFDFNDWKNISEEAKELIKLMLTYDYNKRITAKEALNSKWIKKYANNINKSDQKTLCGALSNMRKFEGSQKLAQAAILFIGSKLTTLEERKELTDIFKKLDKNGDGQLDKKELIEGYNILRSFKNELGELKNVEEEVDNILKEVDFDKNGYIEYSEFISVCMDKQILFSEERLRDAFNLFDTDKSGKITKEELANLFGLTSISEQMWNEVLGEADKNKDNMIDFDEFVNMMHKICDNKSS
In test [6] the target is Plasmodium falciparum protein kinase 6 (PK6, PF3D7_1337100) (UniProt Q8IDW1). The test can be described thus: PfPK6 kinase inhibitors, biochemical, TCAMS library (AID 1159586). The conditions noted are these: recombinant PfPK6, Kinase-Glo ATP depletion luminescence.
Chain of Plasmodium falciparum protein kinase 6 (PK6, PF3D7_1337100) (Q8IDW1 1-305): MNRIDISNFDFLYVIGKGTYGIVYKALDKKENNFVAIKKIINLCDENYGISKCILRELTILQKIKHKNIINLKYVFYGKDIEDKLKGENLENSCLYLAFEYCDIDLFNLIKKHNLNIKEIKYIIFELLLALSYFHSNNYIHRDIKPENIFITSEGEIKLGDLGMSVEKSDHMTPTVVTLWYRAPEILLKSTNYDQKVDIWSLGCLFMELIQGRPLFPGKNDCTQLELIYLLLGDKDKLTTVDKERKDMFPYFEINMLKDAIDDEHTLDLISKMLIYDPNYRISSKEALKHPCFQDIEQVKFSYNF
Test [7] has as its target Protein kinase 7 (PK7), Plasmodium falciparum 3D7 (PF3D7_0213400) (UniProt Q7YTF7). In words: inhibition of Plasmodium PK7 catalytic activity – biochemical, TCAMS antimalarial set, Kinase-Glo luminescence (AID 1159587). The note with it: recombinant PfPK7, Kinase-Glo ATP depletion luminescence.
The target in test [8] is Calcium-dependent protein kinase 4 (Plasmodium falciparum (isolate 3D7)) (UniProt Q8IBS5). The test can be described thus: PfCDPK4 kinase inhibitors, biochemical, TCAMS library (AID 1159588; cut-off not given, nearly all actives have IC50 up to about 0.91 µM). The note with it: recombinant PfCDPK4, Kinase-Glo ATP depletion luminescence.
Chain of Calcium-dependent protein kinase 4 (Plasmodium falciparum (isolate 3D7)) (Q8IBS5 whole entry, looked up): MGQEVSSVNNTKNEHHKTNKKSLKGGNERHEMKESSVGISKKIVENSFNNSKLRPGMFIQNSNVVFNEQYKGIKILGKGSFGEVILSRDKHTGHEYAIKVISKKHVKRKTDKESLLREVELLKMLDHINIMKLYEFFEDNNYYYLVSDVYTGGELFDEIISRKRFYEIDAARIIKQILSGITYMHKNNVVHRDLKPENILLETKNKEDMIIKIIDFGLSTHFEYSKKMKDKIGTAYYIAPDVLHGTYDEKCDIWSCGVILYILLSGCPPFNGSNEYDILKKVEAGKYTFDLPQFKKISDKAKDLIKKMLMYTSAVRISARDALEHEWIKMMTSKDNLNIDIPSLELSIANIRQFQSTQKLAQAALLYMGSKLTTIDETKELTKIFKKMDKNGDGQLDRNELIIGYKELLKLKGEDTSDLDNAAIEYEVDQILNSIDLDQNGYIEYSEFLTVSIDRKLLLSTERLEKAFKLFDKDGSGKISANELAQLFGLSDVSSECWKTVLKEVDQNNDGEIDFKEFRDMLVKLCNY

Values without a mark were called inactive. For some assays here: Potency and affinity values are given separately. Active and inactive are the calls of the source. Unless noted, the rule behind the calls is not given here.

Chain of Protein kinase 7 (PK7), Plasmodium falciparum 3D7 (PF3D7_0213400) (Q7YTF7 1-343): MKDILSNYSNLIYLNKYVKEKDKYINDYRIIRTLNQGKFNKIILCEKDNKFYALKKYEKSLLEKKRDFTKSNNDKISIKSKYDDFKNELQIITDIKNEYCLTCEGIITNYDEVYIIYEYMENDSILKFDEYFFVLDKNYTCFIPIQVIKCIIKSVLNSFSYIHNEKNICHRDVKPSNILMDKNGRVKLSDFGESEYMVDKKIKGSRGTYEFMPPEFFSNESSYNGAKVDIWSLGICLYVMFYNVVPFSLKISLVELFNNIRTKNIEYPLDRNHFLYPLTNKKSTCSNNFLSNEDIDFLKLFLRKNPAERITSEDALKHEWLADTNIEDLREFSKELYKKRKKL

As a reminder, the inhibition is the drop in the measured response relative to a control, in per cent. In the case of `CC(C)CNCc1ccc(-c2ccc(CN(C(=O)NCCc3ccccc3)C3CCN(Cc4ccccc4)CC3)cc2)cc1`, the figures for the growth inhibition in test [1] and in test [4] were 62% (active) and 98% (active), respectively. For the same compound, the inhibition in test [2] was 37%; in test [3] it was -3%. The result in test [5], in test [6], in test [7] and in test [8] was inactive.
With `COc1cc2nc(N3CCC(CNC(=O)c4ccc(-c5ccc(Cl)cc5)cc4)CC3)nc(N)c2cc1OC`, the growth inhibition in test [1] is 101% (active); in test [4] it was 100% (active). The inhibition is 99% (active) in test [2] and 8% in test [3]. The result in test [5], in test [6], in test [7] and in test [8] was inactive.
Turning to `Cc1ccc(-c2cc(C(=O)Nc3ccc(S(=O)(=O)N(C)Cc4ccccc4)cc3)[nH]n2)c(O)c1`, the values for the growth inhibition in test [1] and in test [4] were 67% (active) and 99% (active), respectively. In addition, the results for the inhibition in test [2] and in test [3] were 34% and -1%, respectively. Moreover, the outcome in test [5], in test [6], in test [7] and in test [8] was inactive.
`CSc1ccc(CN2CCC(NC(=O)c3ccc(-c4cccc(C(F)(F)F)c4)s3)CC2)cc1`: the figures for the growth inhibition in test [1] and in test [4] were 9% and 90% (active), respectively. Besides, the inhibition in test [2] is 68% (active); in test [3], -2%. Also, the result in test [5], in test [6], in test [7] and in test [8] was inactive.
